Bioassay records from PubChem BioAssay.
ZTA counter = counter-screen for EBNA-1 inhibitors: inhibitors of Epstein-Barr virus ZTA; P03206; ZTA-DNA binding, fluorescence polarization; inhibition, % at 11 µM; hit rate 0.15% among 320,000; in the data active means inhibition above about 33%
Rpn11 block = Rpn11 (PSMD14) deubiquitinase inhibitors, primary screen, biochemical, fluorescence polarization, uHTS. inhibition, % at 20 µM. hit rate 0.59% among 360,000. human 26S proteasome, Ub4-pepOG fluorescence polarization; 20S core pre-blocked with epoxomicin;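 active means inhibition at 20 µM, scaled to each plate's controls, above about 33%, limit read from the data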
Target sequence (O00487 whole entry, looked up): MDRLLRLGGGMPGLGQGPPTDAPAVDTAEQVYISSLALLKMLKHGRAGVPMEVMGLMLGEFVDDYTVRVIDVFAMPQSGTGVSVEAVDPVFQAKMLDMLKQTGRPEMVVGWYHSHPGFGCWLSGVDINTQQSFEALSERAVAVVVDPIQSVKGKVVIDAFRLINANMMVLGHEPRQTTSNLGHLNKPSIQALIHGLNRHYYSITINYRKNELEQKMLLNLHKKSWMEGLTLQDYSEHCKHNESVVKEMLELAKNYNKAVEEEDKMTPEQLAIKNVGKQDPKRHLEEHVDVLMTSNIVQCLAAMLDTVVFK
EBNA-1 inh = EBNA-1 DNA-binding inhibitors, primary screen, biochemical, fluorescence polarization; inhibition, % at 14.8 µM; hit rate 0.34% among 300,000; in the data active means inhibition above about 28%
dFosB act-1 = activators of delta FosB homodimer, primary screen, biochemical, fluorescence polarization, TAMRA-CDK5 oligo, single point; Protein FosB (Mus musculus), P13346; purified delta FosB; percent of positive-control signal above neutral wells; activation, % at 25 µM; hit rate 0.99% among 340,000; AID 493131, 2011;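 active means mean activation above about 17%, with every replicate also reaching it, limit read from the data, passing the limit was not always enough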
Target sequence (P13346 whole entry, looked up): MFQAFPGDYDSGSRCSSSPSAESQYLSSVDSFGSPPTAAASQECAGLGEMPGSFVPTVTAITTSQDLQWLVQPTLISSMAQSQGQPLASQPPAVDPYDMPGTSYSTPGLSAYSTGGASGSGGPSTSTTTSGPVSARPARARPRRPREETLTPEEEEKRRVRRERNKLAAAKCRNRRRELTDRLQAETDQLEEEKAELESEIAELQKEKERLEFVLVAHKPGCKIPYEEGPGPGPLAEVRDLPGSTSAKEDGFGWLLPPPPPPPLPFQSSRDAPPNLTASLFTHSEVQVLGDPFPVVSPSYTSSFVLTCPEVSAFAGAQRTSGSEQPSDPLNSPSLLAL
GRIN3A LBD mod = binders of NR3A ligand-binding domain, primary screen, biophysical, differential scanning fluorimetry, uHTS; Tm shift relative to glycine control, % at 25 µM; hit rate 2.5% among 340,000; NR3A LBD differential scanning fluorimetry, Tm shift; 0% = protein alone, 100% = glycine-bound protein; AID 1259313, 2017;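 active means melting temperature shift of at least 10% of the positive control shift, at one fixed dose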
TPT1 inhibitor = Candida albicans TPT1 enzyme inhibitors, primary screen, biochemical, fluorescence polarization; AID 1962, 2009; hit rate 0.81% among 300,000; recombinant caTPT1, FP RNA substrate dephosphorylation; inhibition, % at 5 µM;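 active means inhibition above the mean of all tested compounds plus 3 SD, set per screening campaign, cut at about 24% in these data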
dFosB act-2 = activators of mouse delta FosB DNA binding, confirmation, biochemical, fluorescence polarization, TAMRA-CDK5 oligo, cherry-picked samples. 2,400 tested, under 10 active. activation, % at 24.9 µM. shares compounds with dFosB act-1. purified delta FosB; normalised: neutral wells 0, positive control 100;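 active means highest replicate activation at or above 34% and every replicate reaching that threshold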;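 further: higher polarization means more probe DNA bound by delta FosB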
Large screens that a line does not name were inactive (follow-up assays come after a bar, where shown). An excerpt weighted towards active compounds, which were near 4.5% of everything screened.

CN(C)CCSc1nc(N)c2c3c(sc2n1)CN(C)CC3	dFosB act-1 25 | dFosB act-2 inactive
O=C(Cc1ccccc1F)Nc1nc(-c2ccc(F)c(F)c2)cs1	none
O=c1cc(CSc2nnnn2-c2ccccc2)nc(Nc2ccc(F)cc2)[nH]1	dFosB act-1 26 | dFosB act-2 inactive
CCn1cc(C(=O)NCCN(C)C)c(=O)c2cc(F)c(N3CCN(C)CC3)cc21	none
Cc1cnc(C(=O)Oc2c(C)ccc(C)c2C)cn1	none
COc1cc2c(cc1NC(=O)Nc1ccccc1)oc1ccccc12	dFosB act-1 19, GRIN3A LBD mod 16 | dFosB act-2 inactive
O=C(Nc1ccccc1)Nc1nc(-c2ccc(Cl)cc2)cs1	none
Nn1c(SCC(=O)Nc2ccc3c(c2)OCO3)nnc1-c1ccc(Cl)cc1	dFosB act-1 64, GRIN3A LBD mod 18 | dFosB act-2 inactive
COc1cccc(Nc2nc3ccc(C(=O)c4ccccc4)cc3n3cnnc23)c1	dFosB act-1 19 | dFosB act-2 inactive
O=C(C1CCC(=O)N(C2CCCC2)C1)N1CCN(Cc2cccc(Cl)c2)CC1 (stereo unspecified)	none
Cc1nc2c(sc(=S)n2Cc2ccco2)c(=O)n1CC(=O)Nc1ccccc1F	dFosB act-1 83 | dFosB act-2 inactive
Nc1c(N(CCC2=CCCCC2)C(=O)COc2ccc(F)cc2Cl)c(=O)[nH]c(=O)n1Cc1ccccc1	dFosB act-1 29 (no result: ZTA counter, EBNA-1 inh, TPT1 inhibitor) | dFosB act-2 inactive
O=C(Cc1ccc2ccccc2c1)NC(Cc1ccccc1)C(=O)O (stereo unspecified)	none (no result: ZTA counter, EBNA-1 inh, TPT1 inhibitor)
COCCn1c(-c2ccc(F)cc2)nc2cccnc21	none
Cc1cc(C)c(S(=O)(=O)c2ccccc2C)c(OCC(C)(C)C)n1	none
Cc1ccc(S(=O)(=O)N2CCN(c3ccccc3)CC2)cc1C(N)=O	none
Cc1ccc(NC(=O)CCCn2nc(C)c3c(C)n(-c4ccccc4)nc3c2=O)cc1C	none
Cc1ccc(NC(=O)CC2=NC(=O)C(CC(=O)Nc3ccccc3F)S2)cc1 (stereo unspecified)	dFosB act-1 46 | dFosB act-2 inactive
Cc1ccc(S(=O)(=O)N2CCN(C(=O)COC(=O)COc3ccc(Cl)cc3C)CC2)c(C)c1	none (no result: ZTA counter, EBNA-1 inh, TPT1 inhibitor)
CCN1CCc2c(OCc3ccccc3)cccc2C1=O	none
O=C(c1cc(-c2cccc(Cl)c2)on1)N1CCN(c2ccc(F)cc2)CC1	dFosB act-1 21.0 | dFosB act-2 inactive
O=C(CN(Cc1ccc(Cl)cc1)C(=O)CN1C(=O)COc2ccccc21)NC1CCCC1	dFosB act-1 29 | dFosB act-2 inactive
Nc1ccc(S(=O)(=O)Nc2nccc(/C=C/c3ccccc3F)n2)cc1	dFosB act-1 26 | dFosB act-2 inactive
Cc1cc(OCc2nc(-c3ccc(NC(=O)c4cccnc4)cc3)no2)ccc1Cl	dFosB act-1 78 | dFosB act-2 inactive
COc1ccc2nc(/C(C#N)=C\c3ccc(Oc4ccc([N+](=O)[O-])cn4)cc3)[nH]c2c1	none
C[C@H](NC(=O)C1CCN(S(=O)(=O)c2ccccc2)CC1)C(=O)NCc1cccnc1	none (no result: ZTA counter, EBNA-1 inh, dFosB act-1, GRIN3A LBD mod, TPT1 inhibitor)
N#Cc1ccc(C(=O)Nc2cccc(S(=O)(=O)NC3=NCCC3)c2)cc1	none (no result: ZTA counter, EBNA-1 inh, TPT1 inhibitor)
Cc1cc(Br)cn2c(Cc3ccccc3)c(-c3ccc(C#N)cc3)nc12	none (no result: ZTA counter, EBNA-1 inh, dFosB act-1, GRIN3A LBD mod, TPT1 inhibitor)
COc1ccccc1NC(=O)Nc1nc(CC(=O)Nc2ccc(F)cc2)cs1	dFosB act-1 27.3, GRIN3A LBD mod 32.7 | dFosB act-2 inactive
Cn1cnnc1Sc1cc(N2CCN(S(=O)(=O)c3ccc4ccccc4c3)CC2)ccc1[N+](=O)[O-]	dFosB act-1 19 | dFosB act-2 inactive
O=C(Nc1ccc(Br)cc1)c1cccc(N2C(=O)C3C4CCC(C4)C3C2=O)c1 (stereo unspecified)	dFosB act-1 20 | dFosB act-2 inactive
Cc1ccc(-c2nsc(SCC(=O)Nc3ccc4c(c3)OCO4)n2)cc1	dFosB act-1 24 | dFosB act-2 inactive
Cc1ccc2c(=O)n3c(nc2c1)C(Cc1ccc(O)cc1)NC(=O)c1cc2ccccc2cc1-3 (stereo unspecified)	none (no result: ZTA counter, EBNA-1 inh, dFosB act-1, GRIN3A LBD mod, TPT1 inhibitor)
CCN(CC)CCNC(=O)c1ccccc1N	none
CNC(=O)/C(C#N)=C/c1ccc(-c2ccc(Cl)cc2)o1	dFosB act-1 50 | dFosB act-2 inactive
O=C(Cc1c(F)cccc1Cl)Nc1cccc(S(=O)(=O)NC2=NCCCCC2)c1	none
COC(=O)COc1ccc2oc(=O)cc(-c3cc4cccc(OC)c4o3)c2c1	dFosB act-1 52 | dFosB act-2 inactive
COc1ccc2oc(C(=O)Nc3nc4ccc(S(C)(=O)=O)cc4s3)c(C)c2c1	dFosB act-1 61, GRIN3A LBD mod 19 | dFosB act-2 inactive
COc1cc(-c2cc(C(=O)Nc3cccc(C(C)=O)c3)c3ccccc3n2)cc(OC)c1OC	dFosB act-1 28 | dFosB act-2 inactive
Cc1ccc(C)c(OCc2cc(C(=O)NC3CCN(Cc4ccccc4)CC3)no2)c1	dFosB act-1 22 | dFosB act-2 inactive
Cc1ccc(NC(=O)CSc2nnc(NC(=O)C3CC3)s2)cc1	dFosB act-1 31 | dFosB act-2 inactive
NS(=O)(=O)c1ccc(NC(=O)CCCCC(=O)Nc2ccc(S(N)(=O)=O)cc2)cc1	dFosB act-1 53 | dFosB act-2 inactive
COc1ccccc1NC(=O)Nc1nnc(Cc2ccccc2F)s1	none
CCOC(=O)c1[nH]c2c(c1C)C(=O)CC(c1ccc(F)cc1)C2 (stereo unspecified)	dFosB act-1 21 | dFosB act-2 inactive
Cc1cccc(/C=N/NC(=O)c2ccc(NC(=O)c3ccc(Cl)cc3)cc2)n1	dFosB act-1 41 | dFosB act-2 inactive
O=C(Nc1nccs1)c1cn(-c2ccccc2)nc1-c1ccncc1	dFosB act-1 36 | dFosB act-2 inactive
COc1cccc(-c2c(C(=O)N/N=C/c3ccsc3)nnn2-c2nonc2N)c1	dFosB act-1 20 | dFosB act-2 inactive
NC(=O)NC(=O)COC(=O)c1sc2ccccc2c1Cl	dFosB act-1 43 | dFosB act-2 inactive
COc1ccc(Cc2nnc(NC(=O)c3cccc(F)c3)s2)cc1OC	dFosB act-1 19 | dFosB act-2 inactive
